In all, about 390,000 compounds went through this assay and about 4,000 (1%) were called active. Inconclusive results (about 7%) are left out. The full list was thinned out, with actives kept by preference. Values without a mark were called inactive. The call rests on the fitted dose curve; in most records, active means well fitted inhibition curve with a large enough effect; inconclusive means small, poorly fitted or top-dose-only effect, or another doubt; inactive means no such curve, though single readings can be large or run the other way.

Here are results for 46 compounds from PubChem BioAssay AID588590 (National Center for Advancing Translational Sciences (NCATS), 2011).
Potency means the concentration at half of the fitted maximal effect.

Sequence of DNA polymerase iota (Homo sapiens) (Q9UNA4 whole entry, looked up): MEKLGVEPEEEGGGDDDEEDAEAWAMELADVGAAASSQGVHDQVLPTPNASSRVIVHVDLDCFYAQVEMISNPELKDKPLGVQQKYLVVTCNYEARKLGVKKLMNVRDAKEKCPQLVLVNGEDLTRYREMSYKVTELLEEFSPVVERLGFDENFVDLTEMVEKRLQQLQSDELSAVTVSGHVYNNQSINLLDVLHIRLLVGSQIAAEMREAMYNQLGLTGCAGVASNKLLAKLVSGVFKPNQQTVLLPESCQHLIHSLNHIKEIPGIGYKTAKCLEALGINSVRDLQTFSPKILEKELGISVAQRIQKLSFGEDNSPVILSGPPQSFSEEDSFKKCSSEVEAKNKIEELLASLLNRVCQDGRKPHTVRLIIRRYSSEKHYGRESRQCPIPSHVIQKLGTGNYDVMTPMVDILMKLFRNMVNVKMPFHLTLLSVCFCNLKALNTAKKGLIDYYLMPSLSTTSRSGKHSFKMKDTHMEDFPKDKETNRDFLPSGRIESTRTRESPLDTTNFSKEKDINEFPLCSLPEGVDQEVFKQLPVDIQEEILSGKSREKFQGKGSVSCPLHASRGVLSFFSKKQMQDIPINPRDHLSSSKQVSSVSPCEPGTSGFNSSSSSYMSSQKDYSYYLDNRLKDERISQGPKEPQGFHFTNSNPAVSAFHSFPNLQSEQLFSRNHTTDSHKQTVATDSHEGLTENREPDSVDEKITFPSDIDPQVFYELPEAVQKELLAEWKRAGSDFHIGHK

The target of this assay is DNA polymerase iota (Homo sapiens) (UniProt Q9UNA4). Description: qHTS for Inhibitors of Polymerase Iota. As to conditions: Pol iota fluorescent replication assay, 10 min; series mostly up to 115 µM; activity, negative = inhibition: at the top concentration. The method in brief:
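Pol iota at 10 nM preincubated 15 min with compounds at room temperature; reaction started with fluorescent substrate, 50 nM final. Fluorescence read kinetically at 0 and 10 min; buffer-only wells as negative control.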
(In general: Quantitative high-throughput screening tests each substance at several concentrations.)
For the compound `CCc1ccc(N2CC(C(=O)NC3=NCCS3)CC2=O)cc1` (stereo unspecified), the Potency is 89.1 µM (active).
For `COc1ccc(CNC(=O)Cc2coc3ccc(C(C)C)cc23)cc1`, the “activity, negative = inhibition” value was -11.3%.
The same measure, in the same setting: to `Cc1ccc(NC(=O)CSc2nc3c(c(=O)[nH]2)CN(Cc2ccc4c(c2)OCO4)CC3)cc1C` belongs 93.1%.
With `CN(C)CCNC(=O)c1ccc(Cl)c2cc3ccccc3nc12`, the Potency was 89.1 µM (active).
In the case of `CC1(C)CC(=O)C/C(=N\NC(=O)c2cccs2)C1`, the “activity, negative = inhibition” value is 1.79%.
Still for that read-out and setting: as for `Cn1c(=O)sc2cc(NS(=O)(=O)c3ccc(C(C)(C)C)cc3)ccc21`, the figure is 20.1%.
As for `COc1cc(/C=C/C(=O)OCC(=O)NC2CC2)cc(OC)c1OC`, the “activity, negative = inhibition” value was -18%.
Still for that read-out and setting: as for `CC(=O)c1ccc[n+](C(C)CCC(C)[n+]2cccc(C(C)=O)c2)c1` (stereo unspecified), the figure is 64%; as for `Cc1nn2c(=O)cc(COC(=O)CNC(=O)c3ccc(F)cc3)nc2s1`, -5.5%; as for `SCc1nc2ccc(Cl)cc2[nH]1`, 37.3%.
On the same count and under the same terms, as for `Cn1c(SCC(=O)N2CCCc3ccccc32)ncc(C(=O)Nc2ccc(F)cc2)c1=O`, the figure is 17.9%.
Take `CC(=O)c1ccc(S(=O)(=O)N2CCN(C(=O)/C=C/c3ccc4ccccc4n3)CC2)cc1`: the Potency is 44.7 µM (active).
Consider `CC(C)CNC(=O)COC(=O)/C=C/c1ccco1`, for which the “activity, negative = inhibition” value was -29.3%.
Take `O=C(COC(=O)c1cccnc1Cl)NC(=O)NC1CCCCC1`: the “activity, negative = inhibition” value was -3.55%.
Same read-out and setting: as for `COc1ccc(NC(=O)CCCc2nnc3n(CCC(C)C)c(=O)c4sccc4n23)c(OC)c1`, the figure is 9.5%.
In the case of `Cc1cccc(NC(=O)c2nnn(CC(=O)Nc3ccc(C(C)C)cc3)c2N)c1C`, the “activity, negative = inhibition” value was 27.1%.
For the compound `COc1ccc(Cc2nnc(NC(=O)Cc3cccs3)s2)cc1`, the Potency was 4.47 µM (active).
For the compound `C=CCc1c(C)nc2cc(-c3ccccc3)[nH]n2c1=O`, the “activity, negative = inhibition” value is 20.2%.
As to `O=C(Cc1ccccc1)Nc1cccc(C(=O)N/N=C/c2ccco2)c1`, the “activity, negative = inhibition” value was 4.91%.
Same read-out and setting: as for `Cc1cccc(C(=O)Nc2ccc(S(=O)(=O)N3CCCCC3c3cccnc3)cc2)c1` (stereo unspecified), the figure is 8.89%; as for `O=C(Cc1ccc([N+](=O)[O-])cc1)N/N=C/c1ccco1`, 111%.
Consider `CCc1cc2c(cc3c(=O)n(CC(=O)N4CCN(c5cc(Cl)ccc5C)CC4)nc(CC)n32)s1`, for which the “activity, negative = inhibition” value was 37.4%.
Consider `Cc1ccccc1-n1c(=O)c2ccccc2n(Cc2ccc(F)cc2)c1=O`, for which the “activity, negative = inhibition” value was 28.7%.
Same read-out and setting: to `CN(C)c1ccc(/C=C/c2c3ccccc3nc3ccccc23)cc1` belongs -2.85%.
On to `O=C(Nc1ccccc1)N(Cc1cccnc1)Cc1ccco1`, for which the “activity, negative = inhibition” value was -13.8%.
As for `OC[C@H]1O[C@@H](n2cnc3c(NC4CCCC4)ncnc32)[C@H](O)[C@H]1O`, the “activity, negative = inhibition” value is -2.79% [at 58.9 µM].
Turning to `Cc1ccc(N=C2NC(=O)/C(=C/C=C/c3ccco3)S2)cc1C`, the Potency was 11.2 µM (active).
Take `COc1ccc2[nH]c3c(C)c4cc[n+](C)cc4c(C)c3c2c1`: the Potency is 12.6 µM (active).
For `O=c1[nH]n2c(=O)c3c([nH]c2c1N=Nc1ccccc1)CCC3`, the Potency is 50.1 µM (active).
Turning to `COc1ccc(Cn2c(C(=O)O)c(CNCCc3cccs3)c3ccc(OC)cc32)cc1`, the “activity, negative = inhibition” value was 2.33%.
Same read-out and setting: as for `COc1cc(-c2n[nH]c(=S)n2Cc2ccccc2)cc(OC)c1OC`, the figure is 45.3%.
On to `O=C(NCCc1ccccn1)c1ccc(COc2ccccc2)o1`, for which the “activity, negative = inhibition” value is 11.1%.
For `COc1ccc(-c2nc(S(=O)(=O)c3ccccc3)c(N3CCCCC3)o2)cc1`, the “activity, negative = inhibition” value is 8.68%.
On to `c1ccc(-c2cc(-c3nnc4sc(-c5ccccn5)nn34)[nH]n2)cc1`, for which the Potency is 25.1 µM (active).
As to `CC(=O)N1CCCc2cc(S(=O)(=O)N3CCC(C(=O)NCc4ccc(F)cc4)CC3)ccc21`, the “activity, negative = inhibition” value is 25.4%.
The same measure, in the same setting: as for `COc1ccccc1OC(C)C(=O)Nc1ccc(S(=O)(=O)Nc2nccs2)cc1` (stereo unspecified), the figure is 76.1%; as for `Cn1c(=O)nc2n(-c3ccc(Br)cc3)c3cccc(Cl)c3cc-2c1=O`, 9.36%; as for `O=C(Nc1ccc(S(=O)(=O)N2CCC(c3nc4ccccc4s3)CC2)cc1)c1ccccc1F`, 19.1%.
For the compound `CCOC(=O)N1CCC(N2Cc3cccc(C(=O)Nc4ccc(S(=O)(=O)N(CC)CC)cc4)c3C2=O)CC1`, the Potency was 79.4 µM (active).
On to `O=C(Cc1cccs1)Nc1ccc([N+](=O)[O-])cc1`, for which the “activity, negative = inhibition” value was -7.17%.
On the same count and under the same terms, to `CCN(CCCNC(=O)c1cc2cc3cc(OC)ccc3nc2s1)c1ccccc1` belongs 39.3%.
On the same count and under the same terms, to `CC(=O)c1cc(-c2ccccc2)[nH]c1N1CCCC1` belongs 5.83%; to `COc1ccc(CCn2c3c(c(=O)[nH]c2=S)CN(C(C)C)CN3)cc1OC`, 32.6%.
Take `CCn1c(C)c(C)c2cc(C(=O)NCCc3cc(OC)ccc3OC)ccc21`: the “activity, negative = inhibition” value is 10.3%.
Still for that read-out and setting: to `Cc1ccc(-n2ncc3c(=O)n(-c4ccc(C)c(C)c4)c(-c4ccco4)nc32)cc1` belongs 24.7%; to `Cc1c(NC(=O)Nc2ccc(F)c(Cl)c2)c(=O)n(-c2ccccc2)n1C`, 6.61%.
